Holding throughout (test): protein-binding microarray (PBM); PBM: ~300 nM protein, 6 mM HEPES pH 7.8, 80 mM KCl, 0.5 mM EDTA, 0.5 mM EGTA, 6% glycerol, 35 ng/ul poly-dIdC, 1% milk, 1 h, room temperature; Ap Aiptasia and Nv Nematostella (sea anemones) / Co Capsaspora / Aq Amphimedon (sponge) / Dm Drosophila / Hu human; RHD is the Rel homology domain; high values mean tight binding
Settings in all cases: dsDNA, one strand shown

One experiment has as its target T1, GST-Ap-NF-kB RHD (Exaiptasia pallida (Aiptasia), UniProt A0A913YAJ5 2-422).
T1 sequence: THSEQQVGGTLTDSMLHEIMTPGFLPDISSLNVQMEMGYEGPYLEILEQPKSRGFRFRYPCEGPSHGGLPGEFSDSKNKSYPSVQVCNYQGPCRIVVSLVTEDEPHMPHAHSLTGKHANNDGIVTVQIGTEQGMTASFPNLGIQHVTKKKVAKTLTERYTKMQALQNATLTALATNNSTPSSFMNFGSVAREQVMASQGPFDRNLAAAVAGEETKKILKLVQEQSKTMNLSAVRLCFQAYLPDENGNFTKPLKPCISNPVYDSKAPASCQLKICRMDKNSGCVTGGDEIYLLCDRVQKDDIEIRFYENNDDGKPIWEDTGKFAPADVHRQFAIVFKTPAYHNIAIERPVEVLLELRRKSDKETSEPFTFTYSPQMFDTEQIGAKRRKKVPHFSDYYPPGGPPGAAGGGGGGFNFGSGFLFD

Experiment [1] concerns the target T2, GST-Nv-NF-kB (Cys allele) (Nematostella vectensis, UniProt E5G601 2-411).
T2 sequence: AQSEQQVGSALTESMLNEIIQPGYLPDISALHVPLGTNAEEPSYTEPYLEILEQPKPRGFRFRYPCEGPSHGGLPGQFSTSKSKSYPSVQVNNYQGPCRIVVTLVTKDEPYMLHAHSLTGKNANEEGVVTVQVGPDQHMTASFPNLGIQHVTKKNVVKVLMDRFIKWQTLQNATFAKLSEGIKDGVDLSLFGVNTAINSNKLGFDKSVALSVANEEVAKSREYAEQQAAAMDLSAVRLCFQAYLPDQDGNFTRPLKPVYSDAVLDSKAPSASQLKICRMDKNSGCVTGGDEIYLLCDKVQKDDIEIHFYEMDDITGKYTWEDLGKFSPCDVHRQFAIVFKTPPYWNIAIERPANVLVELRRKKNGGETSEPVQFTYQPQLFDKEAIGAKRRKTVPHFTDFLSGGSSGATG

A further experiment has as its target T3, GST-Co-NF-kB (Capsaspora owczarzaki, UniProt F1ARL5 200-546).
T3 sequence: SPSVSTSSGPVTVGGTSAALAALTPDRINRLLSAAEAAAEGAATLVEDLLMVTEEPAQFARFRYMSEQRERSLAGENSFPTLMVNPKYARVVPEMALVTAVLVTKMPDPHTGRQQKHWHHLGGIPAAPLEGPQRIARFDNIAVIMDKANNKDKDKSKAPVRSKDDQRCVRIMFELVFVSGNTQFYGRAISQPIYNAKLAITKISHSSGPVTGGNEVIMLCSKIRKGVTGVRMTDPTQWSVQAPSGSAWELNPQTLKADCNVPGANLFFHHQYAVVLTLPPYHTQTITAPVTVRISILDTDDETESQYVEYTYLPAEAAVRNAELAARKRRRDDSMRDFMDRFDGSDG

A further experiment has as its target T4, GST-Dm-Relish (Drosophila melanogaster, UniProt Q94527 99-473).
T4 sequence: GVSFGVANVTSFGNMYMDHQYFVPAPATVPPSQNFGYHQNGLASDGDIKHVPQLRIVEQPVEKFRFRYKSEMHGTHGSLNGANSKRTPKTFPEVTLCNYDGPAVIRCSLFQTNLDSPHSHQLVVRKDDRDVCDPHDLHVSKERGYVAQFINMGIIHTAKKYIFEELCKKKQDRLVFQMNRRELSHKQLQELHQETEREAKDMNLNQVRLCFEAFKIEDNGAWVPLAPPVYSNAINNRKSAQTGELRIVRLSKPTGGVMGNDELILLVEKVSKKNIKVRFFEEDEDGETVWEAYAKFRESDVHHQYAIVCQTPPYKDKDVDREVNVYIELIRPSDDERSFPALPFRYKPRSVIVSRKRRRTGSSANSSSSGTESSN

Another experiment has as its target T5, GST-Aq-NF-kB (Amphimedon queenslandica, UniProt A9Y5G7 2-389).
T5 sequence: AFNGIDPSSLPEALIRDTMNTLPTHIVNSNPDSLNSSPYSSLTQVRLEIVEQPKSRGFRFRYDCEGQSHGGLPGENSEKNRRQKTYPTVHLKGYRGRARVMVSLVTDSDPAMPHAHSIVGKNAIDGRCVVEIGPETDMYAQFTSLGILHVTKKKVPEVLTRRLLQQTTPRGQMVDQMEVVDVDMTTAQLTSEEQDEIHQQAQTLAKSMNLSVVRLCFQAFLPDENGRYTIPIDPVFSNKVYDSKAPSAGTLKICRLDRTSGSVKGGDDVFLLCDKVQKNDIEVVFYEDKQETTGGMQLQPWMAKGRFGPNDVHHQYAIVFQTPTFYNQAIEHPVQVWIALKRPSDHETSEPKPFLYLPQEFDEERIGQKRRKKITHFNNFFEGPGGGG

For the sequence “CCGATTAACATCACTAAATTCCCTGATGTTAATCGGGTCTTGATTCGCTTGACGCTGCTG”, the binding signal with GST-Ap-NF-kB RHD was 3.8 z-score; in experiment [1] it was 5.35 z-score; with GST-Co-NF-kB, 4.15 z-score; in the experiment with GST-Dm-Relish, 3.63 z-score; with GST-Aq-NF-kB, 4.56 z-score.
Taken in the same sequence, the figures for “CCGATTAACATCAGTAATTCCCATGATGTTAATCGGGTCTTGATTCGCTTGACGCTGCTG” were 4.02 z-score, 4.3 z-score, 5.42 z-score, 7.23 z-score and 4.24 z-score.
Taken in the same sequence, the figures for “CCGATTAACATCACATTCTCCCCTGATGTTAATCGGGTCTTGATTCGCTTGACGCTGCTG” were 4.7 z-score, 4.44 z-score, 6.71 z-score, 1.55 z-score and 3.34 z-score.
For “CCGATTAACATCAGAAATCCCACTGATGTTAATCGGGTCTTGATTCGCTTGACGCTGCTG”, in that order: 2.54 z-score, 2.54 z-score, 1.65 z-score, 5.45 z-score and 2.41 z-score.
With “CCGATTAACATCACATGTTCCCCTGATGTTAATCGGGTCTTGATTCGCTTGACGCTGCTG”, the binding signal with GST-Ap-NF-kB RHD turned out to be 4.94 z-score; in experiment [1] it was 5.26 z-score; with GST-Co-NF-kB it was 6.79 z-score; with GST-Dm-Relish, 3.04 z-score; with GST-Aq-NF-kB it was 4.62 z-score.
For “CCGATTAACATCAGGAGTTTCCCTGATGTTAATCGGGTCTTGATTCGCTTGACGCTGCTG”, in that order: 4.6 z-score, 6.51 z-score, 3.2 z-score, 4.94 z-score and 8.06 z-score.
For “CCGATTAACATCAGGGAACAACCTGATGTTAATCGGGTCTTGATTCGCTTGACGCTGCTG”, in that order: 2.52 z-score, 2.46 z-score, 1.05 z-score, 4.7 z-score and 4.61 z-score.
As to “CCGATTAACATCAGGGAACCCCATGATGTTAATCGGGTCTTGATTCGCTTGACGCTGCTG”, the binding signal with GST-Ap-NF-kB RHD amounted to 3.95 z-score; in experiment [1], 2.07 z-score; with GST-Co-NF-kB it was 1.54 z-score; with GST-Dm-Relish, 10.5 z-score; with GST-Aq-NF-kB, 4.59 z-score.
For “CCGATTAACATCAGGGGGTGTACTGATGTTAATCGGGTCTTGATTCGCTTGACGCTGCTG”, in that order: 3.65 z-score, 3.29 z-score, 2.61 z-score, 8.3 z-score and 4.78 z-score.
For “CCGATTAACATCAAGGGGGGAGATGATGTTAATCGGGTCTTGATTCGCTTGACGCTGCTG”, in that order: 5.84 z-score, 5.1 z-score, 6.56 z-score, 2.93 z-score and 4.98 z-score.

The record behind these values is PMC5700166.
